# Among all 330,000 compounds or so, about 7,300 (2.2%) were called active.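 Rule for the calls: active = inhibition of at least 40%; inactive = the rest.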 The entries come from a sample that favours actives as a whole.
# Test: growth inhibition of tim10-1 ts yeast – luminescence, uHTS, primary screen (AID 463190);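 note: mutant grown at 25 °C; 0% = DMSO wells with yeast and 100% = wells holding no yeast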
# Conditions: S. cerevisiae tim10-1 ts strain growth, BacTiter-Glo, 24 h; at 20 µM; active compounds read high
row,SMILES,inhibition
1,CCOC(=O)c1c(N)nn(C(=O)c2ccccc2)c1-c1ccccc1,41.5% (active)
2,O=C(COC(=O)C1CCCCC1)Nc1ccc([N+](=O)[O-])cc1,13.8% (inactive)
3,O=C(/C=C/c1ccccc1)c1ccccc1O,48.7% (active)
4,NC(=O)c1ccc(CN2CCC(Cc3ccccc3)CC2)cc1,-11.2% (inactive)
5,CCN1C(=NCCc2cccnc2)N[C@@H](c2ccccc2)C(C(=O)OC)=C1C,0.495% (inactive)
6,COc1ccc(NC(=O)C2COc3ccccc3O2)cc1 (stereo not drawn),21.5% (inactive)
7,O=C(CS(=O)(=O)c1ccccc1)Nc1ccc(S(=O)(=O)Nc2ccccn2)cc1,0.086% (inactive)
8,CN=C1C=C/C(=N/N=c2\ccn(O)cc2C)C=C1C,16.6% (inactive)
9,CC12COC3(C(=O)Nc4ccc(Cl)cn4)CC1CCC32C (stereo not drawn),33.3% (inactive)
10,COC(=O)c1ccccc1NC(=O)C1CC(=O)N(c2ccc(OC)cc2)C1 (stereo not drawn),3.6% (inactive)
11,O=C(CCc1nc2ccccc2c(=O)[nH]1)OCC(=O)c1cccc(Cl)c1,18.5% (inactive)
12,COc1ccc(CNC(=O)C2(CC3CC(c4ccccc4)=NO3)CCN(C(=O)c3cccc(O)c3)CC2)cc1 (stereo not drawn),2.25% (inactive)
13,COc1cc(/C=C/C2=CC(C)(C)NC(=S)N2)cc(OC)c1OC,16.4% (inactive)
14,CCC1CCCCN1C(=O)CSc1nc2c(c(=O)n(C)c(=O)n2C)n1C (stereo not drawn),0.551% (inactive)
15,CCOC(=O)c1ccc(NC(=O)CS(=O)(=O)c2cn(CC)c3ccccc23)cc1,14.8% (inactive)
16,COc1ccc2[nH]c3c(c2c1)CCN1C(=O)C(CC(=O)NCc2cccc(C(F)(F)F)c2)C[C@H](C(=O)N2CCOCC2)[C@@]31C (stereo partly drawn),11% (inactive)
17,COc1ccc(/C=C(\C#N)C(=O)ONC2=NCCCCC2)cc1,48.2% (active)
18,COC(=O)CN1C(=O)[C@H]2[C@@H](/C=C/c3ccccc3)N3C(=O)CN(Cc4ccccc4)C(=O)[C@@]3(Cc3ccccc3)[C@H]2C1=O,8.2% (inactive)
19,CN(c1ccc(OCC(=O)O)cc1)S(=O)(=O)c1ccc2ccccc2c1,11.1% (inactive)
20,COc1ccc(/C=N/N=C2/C(=O)Nc3ccccc32)cc1O,9.34% (inactive)
21,Cc1ccccc1Nc1nc(-c2cccnc2)cs1,-3.25% (inactive)
22,O=[N+]([O-])c1ccc(C=Nc2ccc(Cl)cc2Cl)s1,77.7% (active)
23,O=C(O/N=C(/c1ccccc1)c1ccncc1)c1ccccc1[N+](=O)[O-],41.3% (active)
24,Cc1nonc1C1CCCN1C(=O)c1cc(COc2cccc(C(F)(F)F)c2)on1 (stereo not drawn),46.1% (active)

row,SMILES,inhibition
1,Cc1cccc([C@H]2[C@@H]3C=CC[C@@H](C)[C@@H]3C(=O)N2Cc2ccccc2)c1,33.1% (inactive)
2,CSCC[C@H](NC(=O)NC1CCCC1)C(=O)O,3.78% (inactive)
3,CCOC(=O)C1CCN(C(=O)c2ccccc2N(C)S(=O)(=O)c2ccccc2)CC1,25% (inactive)
4,Cc1ccc(-c2csc(NCCc3nc4cc(Cl)c(Cl)cc4n3CCOCCO)n2)cc1,33.4% (inactive)
5,COc1ccc(S(=O)(=O)/N=C2\C=C(NS(=O)(=O)c3ccccc3)C(=O)c3ccccc32)cc1,31.1% (inactive)
6,CCc1nn(CCCC(=O)Nc2ccc(C)c(C)c2)c(=O)c2cc3occc3n12,33.6% (inactive)
7,O=C1CC(c2cccc(Cl)c2)CC(O)=C1C=Nc1ccccc1 (stereo not drawn),21.6% (inactive)
8,CCN(CC)CCN(C(=O)c1cccc([N+](=O)[O-])c1)c1nc2ccc(OC)cc2s1,12.5% (inactive)
9,O=[N+]([O-])c1ccc(N2CCN(c3ccc(O)cc3)CC2)c(Cl)c1,40.3% (active)
10,O=C(CN1CCN(c2ccc(F)cc2)CC1)Nc1ccccc1,11.6% (inactive)
11,COc1ccc(Oc2cn[nH]c2-c2ccc(OC)cc2O)cc1,50.1% (active)
12,COc1ccc(-c2cc(C(=O)Nc3ccccc3O)c3ccccc3n2)cc1,11.2% (inactive)
13,O=C(NC1CCCC1)c1cc(-c2ccccc2)on1,-21.5% (inactive)
14,CC(Cc1cccs1)NC(=O)c1cccc(Cl)c1 (stereo not drawn),21.4% (inactive)
15,CCOC(=O)c1cc2cc(-c3c(C(=O)OCC)oc4cc(O)cc(O)c4c3=O)ccc2o1,27.5% (inactive)
16,O=C1CSC(=S)N1c1ccc(Cl)c(Cl)c1,42% (active)
17,Cc1ccccc1C(=O)N1CCC(C(=O)Oc2ccc(C#N)cc2)CC1,-2.27% (inactive)
18,CS(=O)(=O)n1nc(-c2ccco2)nc1N,3.68% (inactive)
19,CC(=O)N1N=C(c2ccccc2)OC1c1cccnc1 (stereo not drawn),7.21% (inactive)
20,Nc1nc2n(n1)C(c1ccco1)CC(c1ccc(Cl)c(Cl)c1)N2 (stereo not drawn),20.9% (inactive)
21,Cc1cc(C)n(C(=O)c2ccc(S(=O)(=O)N3CCCC3)cc2)n1,17.6% (inactive)
22,C#C[C@]1(O)CC[C@H]2[C@@H]3CCC4=CC(=O)CC[C@@H]4[C@H]3CC[C@@]21CC,12.4% (inactive)
23,CCc1cc(C(N)=O)c(NC(=O)c2ccc(OC)cc2)s1,45.5% (active)
24,Cc1ccc(S(=O)(=O)N(Cc2cccc([N+](=O)[O-])c2)C(=O)N2CCN(C)CC2)cc1,26.5% (inactive)

row,SMILES,inhibition
1,COCCNc1nc(-n2nc(C)cc2C)nc2sc3c(c12)CCCC3,30.3% (inactive)
2,CCOC(=O)c1[nH]cnc1C(=O)Nc1ccccc1C,11.6% (inactive)
3,Cc1cc2cc(CNC(=O)c3cccs3)ccc2[nH]1,-2.64% (inactive)
4,Cc1ccccc1CC1(CO)CCCN(C(=O)c2cc(-c3ccccc3)no2)C1 (stereo not drawn),42.6% (active)
5,COCCN(C(=O)C(C)C)c1nnc(-c2ccc(C(C)(C)C)cc2)s1,38.1% (inactive)
6,Cc1nc2sc(C(=O)c3ccccc3)c(N)c2c2c1CCCC2,42.2% (active)
7,Cc1cc(CNCc2c(C(=O)N(C)Cc3ccccc3)nc3ccccn23)nn1C,10.5% (inactive)
8,Cc1ccc(C(=O)Nc2c(C#N)c(C)c(C)n2Cc2ccccc2)cc1,17.9% (inactive)
9,C/C(Cn1nnc2ccccc21)=N\OC(=O)c1cc(F)c(F)cc1Cl,37.4% (inactive)
10,O=C(N/N=C1\CCSC1)c1cc(Cl)ccc1O,-11.5% (inactive)
11,COc1ccc(CCNC(=O)C2CCCN(S(=O)(=O)c3ccc(OC)cc3)C2)cc1 (stereo not drawn),1.05% (inactive)
12,NC(=O)c1ccc(Nc2ccc3nonc3c2[N+](=O)[O-])cc1,-0.57% (inactive)
13,COc1ccc(/C=C/C2=CC(C)(C)NC(=S)N2)c(OC)c1,42.8% (active)
14,O=C(NCC(c1cccs1)N1CCOCC1)c1cc(Cl)ccc1[N+](=O)[O-] (stereo not drawn),3.29% (inactive)
15,Cn1ccs/c1=N\S(=O)(=O)c1ccc(C(C)(C)C)cc1,26.8% (inactive)
16,COc1ccc(/C(C)=N/NC(=O)c2ccc3nc[nH]c3c2)cc1,52.3% (active)
17,Cc1ccccc1CC1(CO)CCCN(Cc2ccc3c(c2)OCCO3)C1 (stereo not drawn),8.67% (inactive)
18,Nc1nc(CC(=O)CSc2ccc(Cl)cc2)nc(Nc2ccc(F)cc2)n1,1.48% (inactive)
19,Nc1cc(OC(=O)c2ccccc2Br)nn1S(=O)(=O)c1ccccc1,57.5% (active)
20,Cc1cc([N+](=O)[O-])nn1CCCC(=O)Nc1cccnc1Cl,16.8% (inactive)
21,Cc1[nH]n(C(N)=S)c(=O)c1N=Nc1ccc(Cl)cc1Cl,47.4% (active)
22,COc1cc([N+](=O)[O-])ccc1NC(=O)COC(=O)CCOc1ccc(C)cc1,50.3% (active)
23,COc1cc(N2C(=O)CC3(CCCC3)CC2=O)cc(OC)c1OC,11.2% (inactive)
24,COCCCn1c(SCc2cccc(OC)c2)nc2cc(OC)c(OC)cc2c1=N,28.6% (inactive)

row,SMILES,inhibition
1,COc1cc(CN2CCC(n3nccc3NC(=O)CCCc3ccccc3)CC2)ccc1O,25.4% (inactive)
2,CC(=O)Nc1ccc(C(=O)NNC(=O)CCCCC(=O)NNC(=O)c2ccc(NC(C)=O)cc2)cc1,10.6% (inactive)
3,CCc1ccccc1NC(=O)CCOc1ccccc1,11.8% (inactive)
4,COc1ccc(-c2nc3cnccn3c2NC(C)(C)CC(C)(C)C)cc1O,32.9% (inactive)
5,COc1cc(C(c2c(NC(=O)c3ccco3)sc(C)c2C)N2CCOCC2)cc(OC)c1OC (stereo not drawn),20.7% (inactive)
6,C/C(=N\NC(=S)NCc1ccccc1)c1ccc(Cl)cc1,22.9% (inactive)
7,O=C(O)C1CCN(c2ccc([N+](=O)[O-])cc2[N+](=O)[O-])CC1,4.89% (inactive)
8,COc1ccccc1Cn1c(C)nnc1-c1cnn(C)c1N,9.92% (inactive)
9,Cc1ccc(C)c(N2CCN(S(=O)(=O)c3ccc4c(c3)oc(=O)n4C)CC2)c1,27.4% (inactive)
10,COc1cc(C=NNC(=O)c2cccnc2)ccc1OC(=O)c1ccccc1F,4.11% (inactive)
11,CCN(CCn1cccn1)Cc1cn[nH]c1-c1ccc(OC)cc1F,6.84% (inactive)
12,O=C(OCC(=O)N1CCCC1=O)c1cc(S(=O)(=O)N2CCOCC2)ccc1Cl,-17.2% (inactive)
13,O=C(c1ccc(F)cc1)n1c(=S)nc2ccccn21,26.9% (inactive)
14,COc1ccc(/C=C2/C(=O)N(c3ccccc3)N=C2C)c(OC)c1,28.4% (inactive)
15,O=C(NN1CCOCC1)c1cccc(F)c1,-9.56% (inactive)
16,Clc1ccc(Nc2nc(-c3cccs3)cs2)nc1,45.1% (active)
17,O=S(=O)(Nc1ccc2nc(N3CCOCC3)sc2c1)c1ccccc1,3.87% (inactive)
18,CCc1nn(CCCC(=O)NCc2ccc(C)cc2)c(=O)c2cc3occc3n12,31.1% (inactive)
19,CC(C)(C)c1ccc(C(=O)NCc2nnc(SCC(=O)N3CCCc4ccccc43)n2-c2ccccc2)cc1,1.45% (inactive)
20,OCCC1CN(Cc2ccccc2-c2ccco2)CCN1Cc1ccsc1 (stereo not drawn),17.5% (inactive)
21,CCc1ccc(S(=O)(=O)Nc2ccc(C)c(NS(C)(=O)=O)c2)cc1,-0.664% (inactive)
